From the supplement of paper PMC6555819 come the findings set out here.

In the experiment the test system is RARb:RXRa (NR concentration 270 nM, RXRa partner concentration 90 nM). In words: PBM binding z-score (relative to random genomic background probes); higher = stronger binding; sequences stand for … in GC…GCGATTGACAGCGTAGAATGAAGG
The gist of the method:
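Binding buffer was PBS pH 7.4 with 2% milk, 0.02% Triton X-100, 1 mM DTT, 0.2 mg/mL BSA and 0.4 mg/ml salmon testes DNA. In it, ligand-free nuclear receptor dimers were incubated 1 h on custom Agilent 4×180K protein-binding microarrays carrying double-stranded probes. Antibodies against each partner (one per run) detected binding, and z-scores were calculated against random background probes after regression normalization of scanned fluorescence.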
CTCGAAAGGTCGGTTGAGGTGAGAATACGGATAA registered a PBM binding z-score of 2.98.
To TCTGCTAGGTCAGCTGGTCAGCTAACGAGCTGCC belongs 3.64; to GCTTGTAGATCATGGTTAAGAAAGACTAAGCTAA, -0.371; to TCTGCTAGGTCAGTTTGTCAGCTAACGAGCTGCC, 2.72.
To TCATATAGGTAAATGCTAGTTGAAAGTCCGATCT belongs 0.37.
The figure for TCTCGGAGGACACGTAAGGTCAGAGCTCGACATC is 3.41; for ATGTCTAGGTAAAGATAGTTCAGTGAATGCAAAT it is 0.63.
Turning to TATACAGGGTCAAAGTCCAGAGTACGAATGTCGA, the PBM binding z-score was 4.42.
To GGAACCAGGGCAAGTTGATAGCAGAGTTTGATGG belongs 2.26; to CCTAGCAGGCCAGGGTCACTGAAGCATTTCGCTT, 2.55.
CGTCCAAGGTCAATGCTAGGACAGTGAAAGCATT yielded a PBM binding z-score of 4.96.
Turning to CCTACTGGGCCATTCATAGGTCATTGATCATATG, the PBM binding z-score is 1.88.
To CGAACTAGGTGATCCAGGACAGTGAATACATTGA belongs 0.0644.
The sequence ACTAGCAGGTCAAGTTTGGGTCACTCAAACAAAG came in with a PBM binding z-score of 4.61.
To TCTCGTAGATCAAGCAGGTTAAGAAAGCCTGAGT belongs -0.255; to GCTGCTAGGTCAGTTTGGTCAGCTAACGGGTACG, 3.1.
To CCTACTGGGCCATCAGATCATTGATATCAACGTT belongs 0.228; to CCGAGTGGGGCAGAAAGGTTACCATACCATCCGG, 1.63.
The figure for AGTCAAAGTTCACTAGGTAACCTAAGATTCAGCT is 4.7; for TCTAGCAGGCCCGAGGGTCACTCAAGAGGTACGG it is 1.94.
Turning to TCGACTAGGTTACCAATGGGGCATTCAGCTTTCT, the PBM binding z-score stood at 1.18.
To GCGACTGGGGCATCAGCAGGTTAGCATAACTTAA belongs 0.511.
